Consider 28 compounds from the supplement of paper PMC4840960.

SMILES strings stand for the structures. Values without a mark were called inactive.

For this assay, the system named is E18 rat cortical neuron-glia co-culture. Nature of the assay: myelination (MBP fiber length per Olig2+ nucleus), % of 1 µM DAPT response (DMSO = 0) (% of DAPT); higher = more myelination, active = 50 or more. To be noted: 5 µM; treatment time: 8 days (DIV5-DIV13). The method in brief: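 Four 10X fields in each of duplicate wells were analysed after cultures were fixed in 4 % paraformaldehyde and immunostained for MBP and Olig2, with DAPI as the nuclear counterstain. The cultures were papain-dissociated primary E18 rat cortical co-cultures at 20,000 cells/well on poly-d-lysine/laminin 96-well plates, dosed with library compounds at 1 or 5 µM in myelination medium from DIV5 to DIV13. The myelination readout was continuous straight MBP fiber length per Olig2+ nucleus, with 0.1 % DMSO set to 0 and a 1 µM positive control set to 100.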
With `CC(C)(C#N)c1cc(Cn2cncn2)cc(C(C)(C)C#N)c1` [Anastrozole], the myelination is -11.9.

Take `CO[C@@]1(NC(=O)Cc2cccs2)C(=O)N2C(C(=O)O)=C(COC(N)=O)CS[C@@H]21` [Cefoxitin]: the myelination was -13.8.

Regarding `Cc1cnc(C(=O)NCCc2ccc(S(=O)(=O)NC(=O)NC3CCCCC3)cc2)cn1` [Glipizide], the myelination is -12.8.

On to `COc1ccc(CN2CCN(C(c3ccc(F)cc3)c3ccc(F)cc3)CC2)c(OC)c1OC` [Lomerizine], for which the myelination is -23.5.

On to `CC1COc2c(N3CCN(C)CC3)c(F)cc3c(=O)c(C(=O)O)cn1c23` (stereo not drawn) [Ofloxacin], for which the myelination is -17.

Consider `CN(C)CCOC(c1ccccc1)c1ccccc1` [Diphenhydramine], for which the myelination is -17.4.

For `C/C(=C\C(=O)OCCCCCCCCC(=O)O)C[C@@H]1OC[C@H](C[C@@H]2O[C@H]2[C@@H](C)[C@H](C)O)[C@@H](O)[C@H]1O` [Mupirocin], the myelination was -11.7.

With `CC[C@@H]1C(=O)OC[C@@H]1Cc1cncn1C` [Pilocarpine], the myelination was -11.2.

`CNCCC=C1c2ccccc2CCc2ccccc21` [Nortriptyline]: the myelination is 54.7 (active).

Consider `CC1(C)S[C@@H]2[C@H](NC(=O)[C@H](N)c3ccc(O)cc3)C(=O)N2[C@H]1C(=O)O` [Amoxicillin], for which the myelination was -33.3.

On to `C=C[C@H]1CN2CC[C@H]1C[C@H]2[C@H](O)c1ccnc2ccc(OC)cc12` [Quinine], for which the myelination was -11.3.

As to `C#C[C@]1(O)CC[C@H]2[C@@H]3[C@H](C)CC4=C(CCC(=O)C4)[C@H]3CC[C@@]21C` [Tibolone], the myelination was -13.2.

With `C[C@@H]1C[C@H]2[C@@H]3CCC4=CC(=O)C=C[C@]4(C)[C@@]3(F)[C@@H](O)C[C@]2(C)[C@H]1C(=O)CO` [Desoximetasone], the myelination is -8.43.

Regarding `COc1ccc2c3c1O[C@H]1C[C@@H](O)C=C[C@@]31CCN(C)C2` [Galantamine], the myelination is -40.7.

Take `N[C@@H](C(=O)N[C@@H]1C(=O)N2C(C(=O)O)=C(Cl)CS[C@H]12)c1ccccc1` [Cefaclor]: the myelination is -10.6.

In the case of `CC1(C)S[C@@H]2[C@H](NC(=O)COc3ccccc3)C(=O)N2[C@H]1C(=O)O` [Penicillin V], the myelination is -3.83.

Turning to `CN1CCN(C2=Nc3cc(F)ccc3Cc3ccccc32)CC1` [Fluperlapine], the myelination was -12.9.

For `CNC(=C[N+](=O)[O-])NCCSCc1ccc(CN(C)C)o1` [Ranitidine], the myelination is -7.22.

In the case of `C[C@H]1C[C@H]2[C@@H]3CCC4=CC(=O)C=C[C@]4(C)[C@@]3(F)[C@@H](O)C[C@]2(C)[C@@]1(O)C(=O)CCl` [Clobetasol], the myelination is -9.01.

As to `CC(COc1ccccc1)N(CCCl)Cc1ccccc1` (stereo not drawn) [Phenoxybenzamine], the myelination is 0.385.

Turning to `Nc1ccc(O)c(C(=O)O)c1` [Mesalamine], the myelination is -28.3.

For `CC12CC3CC(C)(C1)CC(N)(C3)C2` [Memantine], the myelination was -7.18.

In the case of `C[C@H]1O[C@H](O[C@H]2[C@H](O)[C@@H](O)[C@@H](O[C@H]3[C@H](O)[C@@H](O)C(O)O[C@@H]3CO)O[C@@H]2CO)[C@H](O)[C@@H](O)[C@@H]1N[C@H]1C=C(CO)[C@@H](O)[C@H](O)[C@H]1O` (stereo partly drawn) [Acarbose], the myelination is -6.72.

In the case of `Cc1[nH]c(=O)c(C#N)cc1-c1ccncc1` [Milrinone], the myelination was -15.7.

As to `Nc1ncn([C@@H]2O[C@H](CO)[C@@H](O)[C@H]2O)c(=O)n1` [Azacitidine], the myelination is 12.8.

With `CC(=O)[C@H]1CC[C@H]2[C@@H]3CCC4=CC(=O)CC[C@]4(C)[C@H]3CC[C@]12C` [Progesterone], the myelination was -38.4.

Take `c1ccc2c(c1)CCCC2C1=NCCN1` (stereo not drawn) [Tyzine]: the myelination is -2.07.

Turning to `COc1ccc(CCN(C)CCCC(C#N)(c2ccc(OC)c(OC)c2)C(C)C)cc1OC` (stereo not drawn) [Verapamil], the myelination was -53.6.
